# Assay results from the supplement of paper PMC3334620.
# The full ranking holds about 33,000 sequences; the median of “E-score (-0.5 to 0.5)” is about -0.01, and the highest 2% start at about 0.26. This is one part of a sample in which the highest values are shown more often than they occur.
# Target: Ste12 (UniProt P13574)
# Assay: PBM E-score (8-mer binding enrichment) (E-score (-0.5 to 0.5)); higher = stronger / more preferred TF binding
# Conditions: protein concentration: 200 nM; construct: GST-DNA-binding domain
# Method: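 Universal 'all 10-mer' protein binding microarrays (Agilent AMADID 015681) probed with GST-tagged S. cerevisiae TFs (full-length or DBD) made by in vitro transcription/translation (PURExpress), about 100-200 nM. Bound TF was detected with fluorescent anti-GST. Each ungapped 8-mer (which stands for itself and its reverse complement) is scored by the PBM enrichment score (E-score), a modified Wilcoxon-Mann-Whitney statistic from -0.5 to +0.5, computed with the Universal PBM Analysis Suite. Scale: above 0.35 generally sequence-specific binding.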
# UniProt P13574, sequence (P13574 whole entry): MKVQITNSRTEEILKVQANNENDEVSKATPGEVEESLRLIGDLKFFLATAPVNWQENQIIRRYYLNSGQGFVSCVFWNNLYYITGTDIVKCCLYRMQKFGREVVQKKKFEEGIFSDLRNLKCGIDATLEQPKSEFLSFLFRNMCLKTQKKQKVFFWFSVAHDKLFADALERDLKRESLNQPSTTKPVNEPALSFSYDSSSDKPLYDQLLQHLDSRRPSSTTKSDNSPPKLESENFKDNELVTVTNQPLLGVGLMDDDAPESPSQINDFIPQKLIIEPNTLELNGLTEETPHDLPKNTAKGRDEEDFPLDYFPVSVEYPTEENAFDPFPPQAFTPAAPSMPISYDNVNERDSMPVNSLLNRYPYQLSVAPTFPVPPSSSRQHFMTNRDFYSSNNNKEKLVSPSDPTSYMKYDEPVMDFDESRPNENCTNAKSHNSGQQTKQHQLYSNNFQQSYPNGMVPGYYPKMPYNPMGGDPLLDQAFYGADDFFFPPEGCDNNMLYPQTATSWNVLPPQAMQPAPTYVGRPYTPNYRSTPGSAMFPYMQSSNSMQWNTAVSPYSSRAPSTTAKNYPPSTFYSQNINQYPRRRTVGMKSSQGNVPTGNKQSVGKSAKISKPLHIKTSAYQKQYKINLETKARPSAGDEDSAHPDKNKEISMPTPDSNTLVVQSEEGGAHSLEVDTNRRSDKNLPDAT
row,Sequence,PBM E-score
1,AAAACGGC,0.225
2,GTAAAACA,0.323
3,CAGGGCGA,-0.103
4,GAATCTGA,-0.0846
5,ACCCGCCC,0.361
6,CTTATTTA,0.171
7,TACTTCAA,0.0645
8,AAAAATAA,0.229
9,ACCTGTCA,0.0912
10,ATCGAAAC,0.324
11,AACGTTTC,0.328
12,GGCCCGCC,0.0329
13,AGAAGCAA,0.153
14,ATCTCAAA,0.27
15,AATCAACA,0.29
16,CAATACAA,0.294
17,ACCGCCGC,0.0865
18,TACTCCCA,0.056
19,CCAAGAAA,0.0914
20,ACCCTCCC,0.378
21,GTGTTCGA,0.0597
22,CGTCCTAC,-0.0953
23,AGTGAGCG,-0.176
24,ATTTTTCG,0.294
25,AGGGCCAC,-0.202

row,Sequence,PBM E-score
1,CATGTTTC,0.4
2,GGAATGGA,0.0113
3,CACAAAGC,0.0779
4,ACCTGCAA,-0.0499
5,AATACAAG,0.302
6,TATTTAAA,0.379
7,CTCAAACA,0.341
8,CTCTCCTC,-0.168
9,TCGAAACA,0.395
10,ATGAAACC,0.457
11,CTGGGCAA,-0.0128
12,TACCGAAA,0.0921
13,ATAATACC,0.161
14,AGCAGTAG,-0.168
15,AAACATTC,0.12
16,CTCTTAAG,-0.0926
17,AAAGAAAG,0.19
18,TAAATGAA,0.185
19,AATCGCCG,-0.0024
20,AGGGGAGG,0.348
21,CAAATGAA,0.238
22,AACAAGTA,0.00602
23,AGCTGATG,0.129
24,GTTTATTA,0.304
25,GTTTTTAA,0.261

row,Sequence,PBM E-score
1,ACGGCAAT,0.0277
2,CCCTAGTA,0.0343
3,AAACACCT,0.104
4,ACAAATTA,0.263
5,AGGAAAAA,0.16
6,CTTGTTTA,0.0423
7,CTGTTACC,-0.03
8,CGAAACCA,0.209
9,GTCTCTGA,-0.168
10,GATGAATC,0.0548
11,TTCAAAAA,0.298
12,AGCTTGAG,-0.164
13,AGTGAAAT,0.0994
14,AACTTTAT,0.165
15,AGTAAACA,0.0888
16,AATAAAAT,0.183
17,GATTTTAA,0.201
18,ACTGTTTG,0.188
19,ACCACCCC,0.0858
20,AATTTTCA,0.165
21,CTTAAAAC,0.352
22,AATAAAAA,0.229
23,CTGAAATA,0.202
24,TTCACCAA,0.0895
25,ACAGTGCC,-0.0356

row,Sequence,PBM E-score
1,CGGTAACG,-0.141
2,ATATATAA,0.273
3,AGGCCATA,-0.245
4,AAACGCGG,0.264
5,AAACATGG,0.206
6,GGACTAGA,-0.124
7,CCTTTCAA,-0.0319
8,AACATAGA,0.287
9,GGGTTTAA,0.215
10,GCGCGCGC,0.353
11,ACGTTTTG,0.222
12,GAGCGAGC,-0.00859
13,AGGCGAAG,-0.178
14,CCTTAAAA,0.162
15,AGCGTTTA,-0.122
16,ACTTTTAA,0.164
17,AAATGATT,0.197
18,AAAGTCGT,-0.0472
19,AGTTTTAT,0.275
20,AAACCCCG,0.28
21,ACTGGGCC,-0.244
22,CGTAACAA,0.293
23,AAGCCCCG,0.0304
24,CAAATAAA,0.1
25,ACGTGAAA,0.323

row,Sequence,PBM E-score
1,ATGCTTAG,-0.205
2,ACCGCACC,0.0603
3,AGCTAGTC,-0.133
4,CATTCATC,0.125
5,CCGTTTTC,0.133
6,GAGGGGAA,0.0394
7,AACTTTAG,0.0874
8,GTGATAAA,0.131
9,AAAATATA,0.241
10,ACCCACCC,0.314
11,GAGAGTAA,0.142
12,ATTTAATA,0.267
13,CGAAGCCC,-0.192
14,ATAGCATA,-0.011
15,GCAAACAA,0.146
16,CACTTCGC,0.0953
17,GGGTAAAC,0.119
18,CGAGCCAG,-0.0693
19,TAAGCTCA,-0.18
20,AGCGACAC,0.0304
21,ATGTGCTG,0.133
22,CACTGCAC,-0.14
23,TATGGTCA,-0.0454
24,TTAACAAA,0.246
25,ATTGTTTC,0.356

row,Sequence,PBM E-score
1,GGGAAAAA,0.272
2,GTTAAAAC,0.174
3,GCTTTTAA,-0.0048
4,ACCGTGAT,0.0763
5,AAAAGTTT,0.283
6,CCTGCAGG,-0.16
7,GATGGTAA,0.0297
8,GGGGTTCA,-0.0134
9,AATGGGGT,-0.0055
10,ATAGAGCC,-0.0936
11,AATGGGAT,-0.185
12,CCCCTCCC,0.365
13,TTTGAAAA,0.309
14,GCCGAACC,0.0313
15,GGTTTCAA,0.416
16,ATTTCTAC,0.253
17,CTTTAAAA,0.266
18,TCTTTCAA,0.0772
19,CCTAGAAA,0.144
20,CGTTTTAG,0.215
21,GCATTTAA,0.12
22,CGCGATGC,-0.182
23,CAATCCCC,0.0988
24,CTATCAAA,0.186
25,ATTACAAC,-0.0498

row,Sequence,PBM E-score
1,GATGAAAC,0.494
2,AGTTTTGG,0.104
3,GAACCCGA,-0.0553
4,ACCAAAAC,0.235
5,CCCGTTTC,0.274
6,AGGGCGGC,-0.0895
7,GTTAATAA,0.0895
8,TATAACAA,0.215
9,TTAAACAA,0.123
10,GTAAAATA,0.131
11,AGTAAAAA,0.214
12,CTTCCCTC,-0.0689
13,AAACATGA,0.321
14,AGCATCTG,-0.159
15,GGCGAGGA,-0.178
16,CTTTAATA,0.209
17,CGTTTGAC,-0.0236
18,GCGAAGAC,-0.141
19,GGTTTGAC,-0.0297
20,TTCAAGAA,0.247
21,CGAGGGGA,0.0767
22,GCCTAAAC,-0.125
23,CCCGAACA,0.128
24,CTCACCAC,-0.168
25,ATCTGAAC,-0.0162

row,Sequence,PBM E-score
1,TCATTTCA,0.242
2,TTATATAA,0.176
3,CTCCAGAA,-0.152
4,AGGGGCGA,0.165
5,CAACAGCA,0.021
6,AGCAGTGA,-0.0211
7,CAAAAATA,0.346
8,ATCAGGGG,-0.128
9,ACTAAAAG,0.1
10,CAAACTAA,0.265
11,CAATGCAC,-0.042
12,ATAAAAGA,0.0538
13,TGAGGTAA,0.128
14,TAATTGAA,0.0688
15,GCGGGGAA,0.261
16,ATTTTACC,0.277
17,ATGATACG,0.25
18,GCGTGAAC,-0.0471
19,ATGGATTC,0.186
20,GCAATCCC,0.0206
21,ATCCCTTG,-0.0717
22,GAATTGAA,0.278
23,AGTGTTTG,0.245
24,AACACGAC,-0.104
25,AGCTGAAC,-0.288

row,Sequence,PBM E-score
1,ATAAAGTC,0.167
2,AATCGACA,0.248
3,CTAATATA,0.0456
4,AAAACGTC,0.134
5,AGTTTTGA,0.148
6,CATAATAA,0.136
7,ATTAAACG,0.155
8,CATTTTCA,0.273
9,ATTTTTAA,0.28
10,ATGTTGTA,-0.00602
11,CAAAACGC,0.229
12,ACAACTGG,-0.0989
13,ATGGTAGC,-0.0629
14,AAGTTGCA,-0.0946
15,GATTTCAC,0.111
16,GTCGAAGA,-0.0112
17,ATATACAT,0.00017
18,ATGTTCCA,0.18
19,GCATTTTA,0.165
20,GGTGAAAA,0.0914
21,GGCGCTCA,-0.066
22,AATAATAA,0.308
23,GGATAAAC,0.135
24,AGACTGGA,-0.0847
25,AACATAAT,0.286

row,Sequence,PBM E-score
1,CACTCAAA,0.0429
2,ATAACCAA,0.294
3,AAGCTCGT,-0.195
4,AGTAAAAC,0.168
5,GACAGCCC,-0.085
6,AAAGGGAT,0.00067
7,TATTGGAA,-0.00217
8,CACACCAA,0.115
9,CAGGGTTC,-0.0459
10,TCAAGGCA,-0.169
11,ACTGAGCA,-0.119
12,ATAACTCA,0.044
13,CGTAAAAA,0.126
14,ATTTCAGA,0.00371
15,ATGAATGA,0.192
16,AGTTGACG,0.019
17,AACAAAAC,0.236
18,CAAAAGCG,0.14
19,GAGCTTGA,-0.176
20,AACTATGT,-0.0705
21,CCCCCCCG,-0.257
22,AATTTAAC,0.208
23,CGTTACAA,0.314
24,CCAGAGTA,0.03
25,CAGTAAGG,-0.0592

row,Sequence,PBM E-score
1,ATACATAT,0.294
2,ACAACAAA,0.152
3,GAAATGAA,0.331
4,AAAAATTT,0.138
5,AAACTAGT,0.123
6,CCCGTTGC,-0.145
7,CGAGGCCG,-0.158
8,CATATATC,0.0851
9,AAAACGGT,0.152
10,CCCCTAGG,-0.254
11,TCTTGACA,-0.0432
12,ATTTGAGA,0.126
13,GCGAAACA,0.134
14,ATTCCACC,0.113
15,AAATGAAA,0.426
16,CCAAAAAA,0.251
17,GCGGGGGA,-0.143
18,TCATCAAA,0.236
19,AGTTCAAA,0.138
20,ACAATTTA,0.163
21,TCCCGCAA,0.18
22,AATTAGTA,0.263
23,ACTGGGAA,0.0846
24,CCCAAAGA,0.18
25,GTGTGTCA,0.321

row,Sequence,PBM E-score
1,AGAAACCA,0.194
2,CCCCATTA,-0.193
3,AAAATTTA,0.085
4,GCGTTTTA,0.352
5,AATGAAAC,0.44
6,ACTGTTTC,0.289
7,GAAACCTC,0.318
8,ATTTGATA,0.258
9,AATGAACC,0.105
10,AAGCAGCC,-0.078
11,ATACGGCG,0.15
12,CACATAAG,0.044
13,CGCCCACC,0.139
14,CCTGAAAG,-0.179
15,AACATAAA,0.249
16,CTCGCGAC,0.0527
17,AATGAAAA,0.292
18,AGGAAACG,-0.105
19,CATGAGCG,-0.0776
20,TAATGATA,0.272
21,AAAATTTG,0.0212
22,AGAGTAGA,-0.0237
23,AACACTGG,-0.00819
24,CGACCGTC,-0.173
25,GTATGATA,0.0429

row,Sequence,PBM E-score
1,CTTTGTAA,0.152
2,GATCTGCC,0.0158
3,CTTTTTAA,0.104
4,AGAAGACA,-0.132
5,TATTAATA,0.336
6,TGACCTCA,-0.0719
7,TGGCCAAA,0.0505
8,CCCGCCGA,-0.0475
9,TGTGGAAA,0.286
10,TATCGAAA,0.258
11,CATTTATC,0.0356
12,AATTTACC,0.137
13,ACGTTGAT,0.0985
14,CAAACGAC,0.128
15,ACCCGACA,0.0405
16,ATGTTTCA,0.493
17,CGCCTAGA,-0.0727
18,CGTATGAA,0.213
19,CTCCACAA,0.00925
20,ATTAATCG,0.273
21,ATCCGATA,0.063
22,AAGTCGGC,-0.16
23,GCTCAGCA,-0.0833
24,TAAAAAGA,0.248
25,AACGCACT,-0.0209

row,Sequence,PBM E-score
1,CTCTTTAC,0.0191
2,CAATTTAA,0.2
3,ACCCTCAC,-0.029
4,CCTGTCGA,-0.122
5,ACAAAAAG,0.125
6,CCGCGCGC,0.24
7,CCCCGCCC,0.347
8,CGCCGTCA,0.0459
9,TTTACAAA,0.294
10,ATAAGCCC,-0.0186
11,AATGTTAT,0.265
12,ACTAAGAG,-0.0255
13,ATTTGTAG,0.127
14,GATAAAAA,0.277
15,GTGTATCA,0.301
16,GTGTTTAA,0.155
17,CCTTTACA,-0.103
18,CAAATAAG,0.0883
19,ACTACCTA,-0.242
